Among the data in PubChem BioAssay (Tox21) are outcome and Potency values, retold here.

A number with no mark means an inactive call. Inconclusive results are not listed. The source made the active and inactive calls. Unless noted, calls follow the shape of the dose curve; as a rule, active = well fitted curve in the direction sought with a large enough effect in the repeat runs; inconclusive = weak or mixed curves; inactive = no such curve, though single readings can be large; an effect the other way counts as inactive or inconclusive.

The nature of assay [1]: qHTS RealTime-Glo MT Cell Viability Assay in HEK293 cells - 0 hour (AID 1224880). Also: top concentration of the series differs between compounds; nearly all actives have a fitted effect of over 45% in size. The procedure, abridged: (§1)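 Measured as luminescence from the same continuously cultured HEK293 wells at successive time points (0, 8, 16, 24, 32, 40 h) after compound addition. Reagent present from seeding; dosing at 5 h; incubation 37 C.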
A short description of assay [2]: A CellTox Green Cytotoxicity Assay to monitor cytotoxicity in HepG2 cells - 0 hour (AID 1224882). Also: nearly all actives have a fitted effect of over 35% in size. The procedure, abridged: (§2)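 Fluorescent DNA-binding dye, 600 HepG2 cells/well, 5 h preincubation then compound in DMSO; same plates read at 0–40 h, 37 C.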
The nature of assay [3]: A CellTox Green Cytotoxicity Assay to monitor cytotoxicity in HepG2 cells - 32 hour (AID 1224883). Also: nearly all actives have a fitted effect of over 50% in size. Also: potency is read from the fitted curve at half-maximal effect. The essentials: as §2
Assay [4] is described as follows: A CellTox Green Cytotoxicity Assay to monitor cytotoxicity in HEK293 cells - 8 hour (AID 1224884). Also: nearly all actives have a fitted effect of over 35% in size. The procedure, abridged:
(§3)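 Homogeneous no-lysis format: HEK293 cell suspension mixed with CellTox Green reagent, seeded, incubated 5 h at 37 C/5% CO2, then dosed by pintool with compound in DMSO.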

Assay [5] can be described thus: qHTS RealTime-Glo MT Cell Viability Assay in HepG2 cells - 16 hour (AID 1224885). Also: nearly all actives have a fitted effect of over 50% in size. The essentials:
(§4)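 Cells + NanoLuc/prosubstrate dispensed (600 cells/well) → 5 h at 37 C/5% CO2 → compounds in DMSO transferred → 40 h incubation at 37 C, luminescence read at 0, 8, 16, 24, 32, 40 h.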
(In general: qHTS replaces the single test concentration by a dilution series.)

A short description of assay [6]: qHTS RealTime-Glo MT Cell Viability Assay in HEK293 cells - 24 hour (AID 1224886). Also: nearly all actives have a fitted effect of over 50% in size. Also: potency is read from the fitted curve at half-maximal effect. The procedure, abridged: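 Tox21 10K qHTS, HEK293, 600 cells/well, RealTime-Glo reagent co-dispensed with cells; 5 h preincubation, compound by pintool, 37 C, luminescence at 0–40 h.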
Assay [7] in a line: qHTS RealTime-Glo MT Cell Viability Assay in HEK293 cells - 8 hour (AID 1224887). Also: nearly all actives have a fitted effect of over 50% in size. Also: potency is read from the fitted curve at half-maximal effect. The procedure, abridged:
as §1

Assay [8] is described as follows: qHTS RealTime-Glo MT Cell Viability Assay in HepG2 cells - 0 hour (AID 1224889). Also: nearly all actives have a fitted effect of over 50% in size. Also: potency is read from the fitted curve at half-maximal effect. The essentials: as §4
Assay [9] can be described thus: A CellTox Green Cytotoxicity Assay to monitor cytotoxicity in HepG2 cells - 8 hour (AID 1224890). Also: nearly all actives have a fitted effect of over 45% in size. The procedure, abridged:
as §2

Assay [10] in a line: qHTS assay to identify small molecule antagonists of the estrogen receptor alpha (ER-alpha) signaling pathway using the BG1 cell line in the presence of 0.1 nM 17-beta-estradiol - cell viability counter screen (AID 1259241). Also: nearly all actives have a fitted effect of over 40% in size. The procedure, abridged:
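VM7Luc4E2 cells (endogenous full-length ER-alpha, 4xERE-luciferase), cultured 5 days in charcoal-stripped serum, exposed to compounds with 0.1 nM 17beta-estradiol (final) for 22 hr at 37C. Viability read in same wells as live-cell protease fluorescence after 30 min.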

Assay [11] in a line: qHTS assay to identify small molecule antagonists of the androgen receptor (AR) signaling pathway using the MDA cell line in the presence of 0.5 nM R1881 - cell viability counter screen (AID 1259242). Also: nearly all actives have a fitted effect of over 45% in size. The essentials: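 Human breast carcinoma MDA-kb2 cells, cultured without CO2, receive compounds alongside 0.5 nM (final) R1881 agonist. After 16 hr at 37C, viability is taken as live-cell protease signal.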

In assay [12] the target is Estrogen receptor (Homo sapiens) (UniProt P03372). The experiment in a line: qHTS assay to identify small molecule antagonists of the estrogen receptor alpha (ER-alpha) signaling pathway using the BG1 cell line in the presence of 0.1 nM 17-beta-estradiol (AID 1259244). Also: nearly all actives have a fitted effect of over 50% in size. The procedure, abridged: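 Seeding of stripped-serum-adapted VM7Luc4E2 cells, 24 h attachment, compound transfer, then 0.1 nM final 17beta-estradiol; after 22 h incubation, ONE-Glo reagent and luminescence reading.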
Sequence of Estrogen receptor (Homo sapiens) (P03372 whole entry, looked up): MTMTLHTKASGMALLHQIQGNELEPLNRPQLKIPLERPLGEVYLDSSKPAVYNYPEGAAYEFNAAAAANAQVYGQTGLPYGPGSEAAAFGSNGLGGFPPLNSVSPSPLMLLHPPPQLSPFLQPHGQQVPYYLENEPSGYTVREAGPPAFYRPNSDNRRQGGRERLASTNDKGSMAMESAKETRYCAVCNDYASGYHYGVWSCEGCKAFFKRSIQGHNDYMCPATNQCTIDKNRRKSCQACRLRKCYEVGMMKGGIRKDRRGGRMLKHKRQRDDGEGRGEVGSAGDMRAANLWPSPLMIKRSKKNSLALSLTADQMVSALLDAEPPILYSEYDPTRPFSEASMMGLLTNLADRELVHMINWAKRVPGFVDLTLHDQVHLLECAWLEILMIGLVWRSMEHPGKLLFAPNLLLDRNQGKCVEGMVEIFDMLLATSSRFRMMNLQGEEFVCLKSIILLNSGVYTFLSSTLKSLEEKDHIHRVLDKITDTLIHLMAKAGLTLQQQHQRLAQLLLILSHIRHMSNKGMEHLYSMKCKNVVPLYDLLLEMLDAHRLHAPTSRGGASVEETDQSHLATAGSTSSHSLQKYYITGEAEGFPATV

The nature of assay [13]: qHTS assay to identify small molecule HDAC inhibitors (AID 1259364).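 Also: wild-type HCT-116 cells with endogenous class I/II HDAC activity; top concentration of the series differs between compounds; nearly all actives have a fitted effect of over 45% in size.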 The procedure, abridged:
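After a 2 hr compound incubation (37C, 5% CO2), HCT-116 cells seeded at 1,500/well the day before received HDAC-Glo reagent; signal read as luminescence after 30 min at room temperature.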

The nature of assay [14]: qHTS assay to identify small molecule HDAC inhibitors - cell viability counter screen (AID 1259365). The essentials: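 Wild-type HCT-116 cells, 1,500/well, cultured overnight, then compound-treated 2 h at 37 C. Viability measured as ATP luminescence with CellTiter-Glo after 30 min at room temperature.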
Assay [15] in a line: qHTS assay to identify small molecule agonists of the sonic hedgehog signaling (Shh) pathway - cell viability counter screen (AID 1259366). Also: nearly all actives have a fitted effect of over 50% in size. Also: potency is read from the fitted curve at half-maximal effect. The procedure, abridged:
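NIH/3T3-derived Gli1-Luc reporter cells, 2,000 per well, received compound after 4 h and were treated about 23 h at 37C. Viability measured in the same wells by CellTiter-Fluor fluorescence after 1 h.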

Assay [16] can be described thus: qHTS assay to identify small molecule antagonists of the sonic hedgehog signaling (Shh) pathway - cell viability counter screen (AID 1259367). Also: nearly all actives have a fitted effect of over 55% in size. The procedure, abridged:
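Tox21 library chemicals were tested on a Gli1-Luc NIH/3T3 clone (2,000 cells/well) stimulated by conditioned medium; viability was quantified as fluorescence from CellTiter-Fluor reagent added at 23 hr.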

Assay [17] in a line: A CellTox Green Cytotoxicity Assay to monitor cytotoxicity in HEK293 cells - 16 hour (AID 1224888). Also: nearly all actives have a fitted effect of over 35% in size. The essentials:
as §3

Assay [18] can be described thus: qHTS assay to identify small molecule phospholipidosis (PLD) inducers (AID 1259344; active = well fitted curve in the direction sought with a large enough effect; an effect the other way counts as inactive or inconclusive). The procedure, abridged:
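Image-based: LipidTOX Red pit count/intensity per well and per cell; HepG2, 24 h compound at 37 C, PFA fixation, Hoechst counterstain.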

Assay [19] addresses Androgen receptor (Homo sapiens) (UniProt P10275). Description: qHTS assay to identify small molecule antagonists of the androgen receptor (AR) signaling pathway using the MDA cell line in the presence of 0.5 nM R1881 (AID 1259243). Also: nearly all actives have a fitted effect of over 50% in size. The essentials: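 Cells: MDA-kb2 (MMTV-luc). Stimulus: 0.5 nM R1881. Time: 16 hr, 37C, no CO2. Detection: ONE-Glo luminescence after 30 min at RT.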

Sequence of Androgen receptor (Homo sapiens) (P10275 whole entry, looked up): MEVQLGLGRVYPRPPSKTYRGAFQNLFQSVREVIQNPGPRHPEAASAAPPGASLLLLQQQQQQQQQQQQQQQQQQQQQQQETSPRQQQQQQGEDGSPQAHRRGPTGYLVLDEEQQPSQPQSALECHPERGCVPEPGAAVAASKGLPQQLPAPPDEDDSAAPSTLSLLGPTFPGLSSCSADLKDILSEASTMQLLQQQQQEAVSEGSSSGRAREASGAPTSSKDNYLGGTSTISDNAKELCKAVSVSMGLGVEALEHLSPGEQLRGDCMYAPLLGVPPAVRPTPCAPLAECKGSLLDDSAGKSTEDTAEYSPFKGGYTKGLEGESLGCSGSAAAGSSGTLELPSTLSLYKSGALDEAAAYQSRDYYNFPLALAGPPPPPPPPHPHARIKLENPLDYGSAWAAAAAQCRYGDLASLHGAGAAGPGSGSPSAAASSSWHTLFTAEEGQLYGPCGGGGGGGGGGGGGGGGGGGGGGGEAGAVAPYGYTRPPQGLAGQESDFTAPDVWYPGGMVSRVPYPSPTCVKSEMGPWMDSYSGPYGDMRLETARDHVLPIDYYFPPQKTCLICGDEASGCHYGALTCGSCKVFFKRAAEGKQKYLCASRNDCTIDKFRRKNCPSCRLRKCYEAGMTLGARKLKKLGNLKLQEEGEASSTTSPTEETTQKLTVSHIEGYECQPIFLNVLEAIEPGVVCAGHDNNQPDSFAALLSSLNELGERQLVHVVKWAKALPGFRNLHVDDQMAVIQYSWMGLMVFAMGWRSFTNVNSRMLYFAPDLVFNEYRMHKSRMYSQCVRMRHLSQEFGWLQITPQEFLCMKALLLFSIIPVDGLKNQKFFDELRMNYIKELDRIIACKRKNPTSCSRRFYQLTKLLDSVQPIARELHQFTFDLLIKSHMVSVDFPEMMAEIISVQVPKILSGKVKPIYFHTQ

Regarding `Cc1ccc(Nc2ccc(O)c3c2C(=O)c2ccccc2C3=O)cc1`, the call in assay [1], in [5], in assay [10], in [11], in assay [12] and in assay [14] was inactive. Besides, the outcome in [16] was inactive. Also, the Potency entry in assay [2], in assay [3], in assay [4], in [6], in assay [7] and in assay [8] was “inactive” throughout. Besides, the Potency entry in [9], in assay [13] and in assay [15] was “inactive” each time.

With `CC(C)(C)C(=O)/C=C/c1ccc(Cl)cc1`, the outcome in assay [1], in [5], in assay [10], in [11], in assay [12] and in [14] was inactive. The Potency result in assay [2], in assay [3], in [4], in assay [6], in [7] and in assay [8] was “inactive” throughout. Also, the Potency result in assay [9], in assay [13] and in assay [15] was “inactive” each time.

For `O=C(O)c1ccccc1S`, the compound was called inactive in [1], in [5], in [10], in [11], in assay [12] and in [14]. Also, the outcome in [16] was inactive. Further, the Potency result in [2], in assay [3], in assay [6], in assay [7], in [17] and in assay [8] was “inactive” in each case. In addition, the Potency result in assay [9], in assay [18], in [13] and in assay [15] was “inactive” throughout.

In the case of `C/C=C1\C(=O)C[C@H]2[C@@H]3CCC4=CC(=O)CC[C@]4(C)[C@H]3CC[C@]12C`, the Potency result in assay [2], in assay [3], in [4], in [17], in [9] and in assay [13] was “inactive” throughout. The result in [5], in assay [10], in [11], in [12], in assay [14] and in assay [16] was inactive. Besides, in [8], the Potency was 7.61 µM (active).

Take `O=[N+]([O-])c1ccc(Oc2ccc([N+](=O)[O-])cc2)cc1`: the call in assay [1], in assay [5], in [10], in [11], in assay [12] and in assay [14] was inactive. In [16], the compound was classed as inactive. Also, the Potency result in assay [2], in assay [3], in assay [4], in assay [17], in assay [8] and in [9] was “inactive” each time. Also, the Potency entry in assay [13] and in assay [15] was “inactive” each time.

Turning to `C=CCSCC1Nc2cc(Cl)c(S(N)(=O)=O)cc2S(=O)(=O)N1` (centres undefined), the compound was called inactive in assay [1], in assay [5], in assay [10], in assay [11], in [14] and in assay [16]. Moreover, the Potency result in assay [2], in [3], in assay [4], in assay [6], in [7] and in [8] was “inactive” throughout. In addition, the Potency entry in assay [9], in [18], in assay [13] and in assay [15] was “inactive” each time.

With `CCCCNc1ccccc1`, the call in assay [1], in assay [5], in assay [10], in assay [11], in [12] and in [14] was inactive. Also, the compound was classed as inactive in assay [16]. Moreover, the Potency entry in [3], in assay [4], in [6], in assay [7], in assay [17] and in assay [8] was “inactive” each time. For the same compound, the Potency result in [9], in assay [19], in [13] and in assay [15] was “inactive” in each case.

Turning to `CN(C)C(=O)C(CCN1CCC(O)(c2ccc(Cl)cc2)CC1)(c1ccccc1)c1ccccc1`, the result in assay [1] and in assay [14] was inactive. Further, the Potency in assay [3] was 19 µM (active); in assay [6] it was 9.52 µM (active); in [7], 12 µM (active); in assay [15], 16.8 µM (active). Also, the Potency result in assay [4], in [17], in assay [8] and in [13] was “inactive” throughout.

On to `Fc1ccccc1-c1ccccc1`, for which the call in assay [1], in assay [5], in assay [10], in assay [11], in assay [12] and in assay [14] was inactive. Besides, the result in [16] was inactive. Further, the Potency result in [2], in assay [4], in assay [6], in [7], in assay [17] and in assay [8] was “inactive” each time. The Potency entry in assay [13] and in assay [15] was “inactive” throughout.
